Results as given in PubChem BioAssay (Tox21).
“And” between values parts separate entries of the source, which are not always exact repeats. Identical values can stand only once. Inconclusive results are not listed. The source made the active and inactive calls. Unless noted, the call rests on the fitted dose curve; in most records, active means well fitted curve in the direction sought with a large enough effect in the repeat runs; inconclusive means weak or mixed curves; inactive means no such curve, though single readings can be large; an effect the other way counts as inactive or inconclusive.

Columns and labels:
[1] = qHTS assay to test for compound auto fluorescence at 535 nm (green) in HEK293 cells (AID 720680)
[2] = qHTS assay to test for compound auto fluorescence at 460 nm (blue) in HEK293 cell free culture (AID 720681)
Procedure, shortened: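 Test compounds were pinned into cell-free culture medium (DMEM with 10% FBS) and fluorescence was read directly at Ex/Em 405/460 nm. Signals were expressed as fluorescence equivalents of triamterene, with DMSO vehicle as control.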

[3] = qHTS assay to test for compound auto fluorescence at 535 nm (green) in HEK293 cell free culture (AID 720682)
Procedure, shortened: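 Measurement is a direct plate read of green fluorescence (485 nm in, 535 nm out) after compound addition to serum-supplemented DMEM lacking cells, with fluorescein used to express intensities.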

[4] = qHTS assay to test for compound auto fluorescence at 590 nm (red) in HepG2 cell free culture (AID 720684)
Procedure, shortened: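 Readout: intrinsic compound fluorescence at 590 nm emission after 540 nm excitation, scaled to Rose Bengal sodium. Matrix was cell-free MEM with 10% FBS; DMSO vehicle wells served as control.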

[5] = qHTS assay to test for compound auto fluorescence at 460 nm (blue) in HepG2 cell free culture (AID 720685)
Procedure, shortened: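 Cell-free plates of MEM plus 10% FBS received 23 nL compound or DMSO vehicle; blue-channel (405/460 nm) intensity scored against triamterene as reference fluorophore.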

[6] = qHTS assay to test for compound auto fluorescence at 535 nm (green) in HepG2 cell free culture (AID 720686)
[7] = qHTS assay to test for compound auto fluorescence at 460 nm (blue) in HepG2 cells (AID 720687)
Procedure, shortened: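 Cells (2,000/well in MEM with 10% FBS) attached overnight at 37 C, then were exposed to compound or DMSO for 1 hr at 37 C, 5% CO2. Fluorescence read at Ex/Em 405/460 nm, expressed as triamterene-equivalent signal.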

[8] = molecular target: Glucocorticoid receptor (Homo sapiens) (UniProt P04150); test: qHTS assay to identify small molecule agonists of the glucocorticoid receptor (GR) signaling pathway (AID 720691; active means well fitted activation curve with a large enough effect in the signal ratio in the repeat runs, not every such curve was filed as active; the % refers to the signal ratio); settings: GR-bla HeLa, beta-lactamase reporter ratio, 18 h; activation: at 62.4 µM (top of the series)
Procedure, shortened: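 Compounds in DMSO, alongside positive controls, were added to GR-bla HeLa reporter cells and incubated 18 h at 37 C; GRE-driven beta-lactamase was detected by fluorescence after 2 h with FRET substrate at room temperature.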

[9] = molecular target: Glucocorticoid receptor (Homo sapiens) (UniProt P04150); test: qHTS assay to identify small molecule antagonists of the glucocorticoid receptor (GR) signaling pathway (AID 720692; active means well fitted inhibition curve with a large enough effect in the signal ratio in the repeat runs, not every such curve was filed as active; the % refers to the signal ratio)
Procedure, shortened: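 In a 1536-well cell format, compounds were added 4 h after seeding GR-bla HeLa cells, together with dexamethasone at 5 nM final; reporter activity was measured by FRET-substrate fluorescence following 18 h at 37 C.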

[10] = qHTS assay to identify small molecule antagonists of the glucocorticoid receptor (GR) signaling pathway - cell viability counter screen (AID 720693); further: nearly all actives have a fitted effect of over 55% in size; further: potency means the concentration at half of the fitted maximal effect
[11] = qHTS assay for identifying genotoxic compounds that show differential cytotoxicity against isogenic chicken DT40 cell lines with known DNA damage response pathways - wild type cell line (AID 743012); further: nearly all actives have a fitted effect of over 60% in size; further: potency means the concentration at half of the fitted maximal effect
Procedure, shortened: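 Viability of DNA repair-proficient chicken DT40 cells was assessed by CellTiter-Glo luminescence following 40 h compound exposure at 37 C/5% CO2.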

[12] = qHTS assay for identifying genotoxic compounds that show differential cytotoxicity against isogenic chicken DT40 cell lines with known DNA damage response pathways - Rev3 mutant cell line (AID 743014); further: nearly all actives have a fitted effect of over 55% in size; further: potency means the concentration at half of the fitted maximal effect
[13] = qHTS assay to identify small molecule antagonists of the androgen receptor (AR) signaling pathway - cell viability counter screen (AID 743033; further: nearly all actives have a fitted effect of over 45% in size; further: potency means the concentration at half of the fitted maximal effect)
[14] = qHTS assay to identify small molecule antagonists of the androgen receptor (AR) signaling pathway using the MDA cell line - cell viability counter screen (AID 743041; further: nearly all actives have a fitted effect of over 45% in size)
Procedure, shortened: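 qHTS viability read-out; MDA-kb2 AR-luc; R1881-stimulated; 16 h exposure at 37C, 0% CO2; CellTiter-Fluor, 30 min; fluorescence intensity.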

[15] = qHTS assay to identify small molecule antagonists of the thyroid receptor (TR) signaling pathway - cell viability counter screen (AID 743064); further: nearly all actives have a fitted effect of over 50% in size; further: potency means the concentration at half of the fitted maximal effect
Procedure, shortened: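 Compounds were tested on GH3.TRE-Luc cells in the presence of T3 at 1 nM final. Following 23.5 h at 37 °C, cell viability was quantified by CellTiter-Fluor.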

[16] = qHTS assay to test for compound auto fluorescence at 590 nm (red) in HEK293 cell free culture (AID 720683)
Procedure, shortened: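 Tox21 10K library compounds were pinned into cell-free DMEM with 10% FBS and fluorescence was read at excitation 540 nm. Activity is expressed as Rose Bengal sodium equivalency.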

[17] = qHTS assay for identifying genotoxic compounds that show differential cytotoxicity against isogenic chicken DT40 cell lines with known DNA damage response pathways - Rad54/Ku70 mutant cell line (AID 743015); further: nearly all actives have a fitted effect of over 60% in size; further: potency means the concentration at half of the fitted maximal effect
[18] = molecular target: Androgen receptor (Homo sapiens) (UniProt P10275); test: qHTS assay to identify small molecule agonists of the androgen receptor (AR) signaling pathway using the MDA cell line (AID 743040; further: nearly all actives have a fitted effect of over 20% in size)
Procedure, shortened: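 Agonist activity is measured as luciferase luminescence in human MDA-kb2 cells whose MMTV reporter responds to both AR and GR. Compounds in DMSO incubate 16 h at 37C, 0% CO2, and ONE-Glo is read after 30 min.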

[19] = molecular target: Androgen receptor (Homo sapiens) (UniProt P10275); test: qHTS assay to identify small molecule antagonists of the androgen receptor (AR) signaling pathway using the MDA cell line (AID 743042; further: nearly all actives have a fitted effect of over 55% in size; further: potency means the concentration at half of the fitted maximal effect)
Procedure, shortened: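 MDA-kb2 cells (human breast carcinoma, stably carrying an MMTV-luciferase reporter responsive to AR and GR) were plated at 3,000 cells/well and preincubated 5 hr at 37C, then given compound plus R1881 agonist for 16 h. ONE-Glo luminescence was read.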

Measured: Potency

Chain of Androgen receptor (Homo sapiens) (P10275 whole entry, looked up): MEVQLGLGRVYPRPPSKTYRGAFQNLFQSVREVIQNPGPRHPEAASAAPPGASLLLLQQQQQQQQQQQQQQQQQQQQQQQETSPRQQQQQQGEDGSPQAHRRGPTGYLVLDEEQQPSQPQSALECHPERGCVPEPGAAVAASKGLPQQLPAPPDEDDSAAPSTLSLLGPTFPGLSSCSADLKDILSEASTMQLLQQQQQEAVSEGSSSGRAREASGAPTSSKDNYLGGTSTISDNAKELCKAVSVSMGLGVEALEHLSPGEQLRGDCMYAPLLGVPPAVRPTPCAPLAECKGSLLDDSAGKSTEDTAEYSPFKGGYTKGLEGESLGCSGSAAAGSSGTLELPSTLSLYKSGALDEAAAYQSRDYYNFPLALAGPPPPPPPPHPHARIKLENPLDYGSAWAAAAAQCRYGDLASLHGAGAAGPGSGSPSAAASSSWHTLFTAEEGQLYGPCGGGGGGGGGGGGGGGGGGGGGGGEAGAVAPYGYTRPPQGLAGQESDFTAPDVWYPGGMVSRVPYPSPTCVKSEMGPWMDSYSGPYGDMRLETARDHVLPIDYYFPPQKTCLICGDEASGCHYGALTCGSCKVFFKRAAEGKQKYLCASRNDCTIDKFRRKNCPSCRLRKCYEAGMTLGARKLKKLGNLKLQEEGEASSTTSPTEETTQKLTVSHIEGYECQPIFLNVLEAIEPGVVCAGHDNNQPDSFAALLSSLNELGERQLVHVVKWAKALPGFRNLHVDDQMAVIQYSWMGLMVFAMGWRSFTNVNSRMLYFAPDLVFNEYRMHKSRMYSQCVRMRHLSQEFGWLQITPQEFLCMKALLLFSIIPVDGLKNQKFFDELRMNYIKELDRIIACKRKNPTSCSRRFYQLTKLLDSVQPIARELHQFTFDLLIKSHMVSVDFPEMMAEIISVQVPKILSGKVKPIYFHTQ
Chain of Glucocorticoid receptor (Homo sapiens) (P04150 whole entry, looked up): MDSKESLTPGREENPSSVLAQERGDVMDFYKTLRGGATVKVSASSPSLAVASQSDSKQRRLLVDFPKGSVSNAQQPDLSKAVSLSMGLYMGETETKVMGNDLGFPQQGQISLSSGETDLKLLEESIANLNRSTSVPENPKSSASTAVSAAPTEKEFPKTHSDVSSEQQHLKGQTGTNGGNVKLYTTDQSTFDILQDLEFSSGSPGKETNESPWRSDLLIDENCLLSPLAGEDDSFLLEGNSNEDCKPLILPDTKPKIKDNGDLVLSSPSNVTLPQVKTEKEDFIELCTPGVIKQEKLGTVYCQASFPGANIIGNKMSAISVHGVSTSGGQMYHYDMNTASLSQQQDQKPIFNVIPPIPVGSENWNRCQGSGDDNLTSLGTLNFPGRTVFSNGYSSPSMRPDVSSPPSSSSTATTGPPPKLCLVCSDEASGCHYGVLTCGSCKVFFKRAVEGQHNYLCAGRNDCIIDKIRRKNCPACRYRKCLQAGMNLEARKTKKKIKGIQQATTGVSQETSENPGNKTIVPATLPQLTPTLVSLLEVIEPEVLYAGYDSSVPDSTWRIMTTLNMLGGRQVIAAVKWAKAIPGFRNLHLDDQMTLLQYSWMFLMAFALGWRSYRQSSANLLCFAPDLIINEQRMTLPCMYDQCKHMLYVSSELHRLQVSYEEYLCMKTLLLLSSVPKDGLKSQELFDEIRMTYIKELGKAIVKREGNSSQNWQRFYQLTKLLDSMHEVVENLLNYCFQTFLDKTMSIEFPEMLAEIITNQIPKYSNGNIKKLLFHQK

COCCC#N
not listed: [16] | [17] | [18] | [19]
inactive: all other assays above

CNC(=O)O/N=C(\C)C(C)S(C)(=O)=O (stereo unspecified)
not listed: [4] | [11] | [12] | [16] | [17] | [18] | [19]
inactive: all other assays above

CCN(CC)C(=O)N[C@@H]1C=C2c3cccc4[nH]cc(c34)C[C@@H]2N(C)C1
active: [11] 7.5 µM | [12] 26.6 µM | [17] 16.8 µM
not listed: [2] | [15] | [18] | [19]
inactive: all other assays above

Nc1ccccc1-c1ccccc1
not listed: [9] | [16] | [18] | [19]
inactive: all other assays above

CCCCCON=O
not listed: [8] | [9] | [11] | [14] | [16] | [18] | [19]
inactive: all other assays above

CCC(C)c1cccc(C(C)CC)c1O (stereo unspecified)
inactive: [1] | [2] | [3] | [16] | [5] | [6] | [7] | [10] | [13] | [14]

ClC1=C(Cl)[C@]2(Cl)[C@H]3[C@H]([C@@H]4C=C[C@H]3C4)[C@@]1(Cl)C2(Cl)Cl
active: [15] 68.5 µM and 61.1 µM
not listed: [4] | [8] | [9] | [10] | [11] | [18] | [19]
inactive: all other assays above

CCC1COC(Cn2cncn2)(c2ccc(Cl)cc2Cl)O1 (stereo unspecified)
active: [11] 15.4 µM | [12] 9.69 µM | [17] 19.3 µM
not listed: [4] | [10] | [16] | [18] | [19]
inactive: all other assays above

[Cl-].[Cl-].[Cl-].[Yb+3]
not listed: [8] | [9] | [15] | [16] | [17] | [18] | [19]
inactive: all other assays above

Oc1cc(Cl)c(Cl)c(Cl)c1Cl
active: [10] 21.4 µM | [13] 53.7 µM | [19] 59.7 µM | [15] 29.9 µM
inactive: [1] | [2] | [3] | [4] | [5] | [6] | [7] | [18]

CC(C)[C@@H](Nc1ccc(C(F)(F)F)cc1Cl)C(=O)OC(C#N)c1cccc(Oc2ccccc2)c1 (stereo partly specified)
not listed: [8] | [9] | [11] | [16] | [18] | [19]
inactive: all other assays above

CCCC[N+]1(C)CCCC1 (tested in a mixture with another compound)
not listed: [8] | [9] | [16] | [18] | [19]
inactive: all other assays above

CSSC
inactive: [1] | [2] | [3] | [5] | [6] | [7] | [10] | [11] | [13] | [14]

Cc1c([N+](=O)[O-])cc2c(c1[N+](=O)[O-])C(C)(C)CC2(C)C
not listed: [2] | [11] | [12] | [15] | [18] | [19]
inactive: all other assays above

ClC(Cl)C(Cl)(Cl)Cl
not listed: [2] | [15] | [17] | [18] | [19]
inactive: all other assays above

CC1=C2C[C@H]3[C@@H](CC=C4C[C@@H](O)CC[C@@]43C)[C@@H]2CC[C@]12O[C@@H]1C[C@H](C)CN[C@H]1[C@H]2C
active: [11] 29.8 µM | [12] 8.41 µM | [17] 29.8 µM
not listed: [2] | [9]
inactive: all other assays above

CCCCc1ccccc1
not listed: [2] | [18] | [19]
inactive: all other assays above
